# Laboratory results taken from PubChem BioAssay (NCATS).
# Results filed as inconclusive are left out. Entries that show only a call come without a potency. Active and inactive are the calls of the source. Unless noted, calls follow the shape of the dose curve; as a rule, active = well fitted curve in the direction sought with a large enough effect; inconclusive = small, poorly fitted or top-dose-only effect, or another doubt; inactive = no such curve, though single readings can be large; an effect the other way counts as inactive or inconclusive.
# Assays:
# [1] = Primary qHTS for inhibitors of SARS-S pseudo-typed particle cell entry (AID 1479145; calls by dose curve; also: nearly all actives have a fitted effect of over 45% in size)
# [2] = Primary qHTS for Huh7 cytotoxicity: counterscreen for inhibitors of MERS-S pseudotyped particle cell entry (AID 1479147; calls by dose curve); settings: outcome: dose series up to 57.1 µM unless noted
# [3] = Primary qHTS for inhibitors of MERS-S pseudo-typed particle cell entry (AID 1479149; calls by dose curve; also: nearly all actives have a fitted effect of over 60% in size)
# [4] = Primary qHTS for Vero E6 cytotoxicity: counterscreen for inhibitors of SARS-S pseudo-typed particle cell entry (AID 1479150; calls by dose curve); settings: outcome: dose series up to 57.1 µM unless noted
# [5] = molecular target: Cytochrome P450 2D6 (Homo sapiens) (UniProt P10635); assay: Cytochrome P450 family 2 subfamily D member 6 (CYP2D6) small molecule antagonists: luciferase biochemical (cell-free) qHTS assay (AID 1645840; active = well fitted curve in the direction sought with a large enough effect in the repeat runs; an effect the other way counts as inactive or inconclusive; also: nearly all actives have a fitted effect of over 55% in size; also: potency is read from the fitted curve at half-maximal effect)
# Cytochrome P450 2D6 (Homo sapiens), sequence (P10635 whole entry, looked up): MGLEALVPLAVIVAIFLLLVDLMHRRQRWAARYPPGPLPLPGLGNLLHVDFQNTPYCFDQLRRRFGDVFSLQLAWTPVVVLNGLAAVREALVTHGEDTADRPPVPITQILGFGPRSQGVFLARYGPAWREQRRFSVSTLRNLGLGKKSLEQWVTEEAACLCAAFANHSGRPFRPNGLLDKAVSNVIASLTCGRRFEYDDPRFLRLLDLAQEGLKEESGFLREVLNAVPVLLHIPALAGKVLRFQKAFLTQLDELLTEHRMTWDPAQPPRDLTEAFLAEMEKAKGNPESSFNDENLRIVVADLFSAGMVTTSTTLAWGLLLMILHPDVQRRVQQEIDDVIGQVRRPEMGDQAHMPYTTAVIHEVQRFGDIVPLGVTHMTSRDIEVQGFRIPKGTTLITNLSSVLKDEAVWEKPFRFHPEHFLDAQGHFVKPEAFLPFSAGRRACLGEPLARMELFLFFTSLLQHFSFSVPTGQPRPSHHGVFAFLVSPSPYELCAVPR
# Procedure, shortened: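 P450-Glo CYP2D6 system: proluciferin substrate converted by enzyme to luciferin, read by luminescence proportional to activity. Enzyme-substrate mix with compound 10 min at room temperature, then NADPH regeneration 1 h before detection reagent.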
# [6] = AP1 Signaling Pathway (AID 357; active = well fitted curve in either direction with a large enough effect, not every such curve was filed as active;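 also: ME-180 reporter cells stimulated with EGF at its EC50 level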)
# Procedure, shortened: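 First, ME-180 AP-1-bla cells were cultured overnight at 37 °C in low-serum Opti-MEM. Next, titrated compounds with EC50 EGF were incubated 5 hours. Finally, CCF4 was added for 2.5 hours and the 460/530 nm ratio recorded.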
# [7] = Stat Signaling Pathway (AID 446; active = well fitted curve in either direction with a large enough effect, not every such curve was filed as active;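 also: ME-180 cervical cancer cells given 40 pM IL-6 alongside compound; SIE-controlled beta-lactamase reporter measured as 460/530 nm FRET emission ratio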)
# Procedure, shortened: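 Emission at 460 and 530 nm (excitation 405 nm) reports SIE-controlled beta-lactamase in ME-180 cells. Cells received compound with 40 pM IL-6 for 5 hrs at 37 C; data scaled between 300 pM IL-6 and 125 nM JAK-inhibitor controls.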
# [8] = molecular target: Cytochrome P450 3A4 (Homo sapiens) (UniProt P08684); assay: qHTS Assay for Inhibitors and Substrates of Cytochrome P450 3A4 (AID 884); also: nearly all actives have a fitted effect of over 50% in size; also: potency is read from the fitted curve at half-maximal effect
# Cytochrome P450 3A4 (Homo sapiens), sequence (P08684 whole entry, looked up): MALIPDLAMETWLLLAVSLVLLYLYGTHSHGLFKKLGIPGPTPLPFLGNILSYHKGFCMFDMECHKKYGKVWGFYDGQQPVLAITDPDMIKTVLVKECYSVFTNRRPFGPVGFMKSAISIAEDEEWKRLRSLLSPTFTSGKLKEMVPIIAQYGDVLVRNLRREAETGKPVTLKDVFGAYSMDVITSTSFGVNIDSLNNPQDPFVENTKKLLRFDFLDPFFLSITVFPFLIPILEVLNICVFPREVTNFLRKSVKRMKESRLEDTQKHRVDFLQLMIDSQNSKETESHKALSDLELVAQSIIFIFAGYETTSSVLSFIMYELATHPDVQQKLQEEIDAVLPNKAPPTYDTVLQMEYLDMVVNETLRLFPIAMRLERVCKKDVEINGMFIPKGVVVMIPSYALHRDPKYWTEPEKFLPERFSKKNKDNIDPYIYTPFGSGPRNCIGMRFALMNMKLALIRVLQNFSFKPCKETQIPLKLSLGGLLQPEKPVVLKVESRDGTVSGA
# Procedure, shortened: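 Luminescent readout of luciferin produced by CYP3A4 (20 nM) dealkylation of Luciferin-PPXE, 25 uM (its KM). NADPH-driven reaction ran 60 min at RT after 10 min compound preincubation; data scaled to 57 uM ketoconazole as 100% inhibition.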
# [9] = molecular target: Ubiquitin carboxyl-terminal hydrolase 1 (Homo sapiens) (UniProt O94782); assay: Inhibitors of USP1/UAF1: Pilot qHTS (AID 504865);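 also: rhodamine fluorescence freed from ubiquitin-rhodamine substrate followed over time; top concentration of the series differs between compounds; nearly all actives have a fitted effect of over 35% in size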
# Ubiquitin carboxyl-terminal hydrolase 1 (Homo sapiens), sequence (O94782 whole entry, looked up): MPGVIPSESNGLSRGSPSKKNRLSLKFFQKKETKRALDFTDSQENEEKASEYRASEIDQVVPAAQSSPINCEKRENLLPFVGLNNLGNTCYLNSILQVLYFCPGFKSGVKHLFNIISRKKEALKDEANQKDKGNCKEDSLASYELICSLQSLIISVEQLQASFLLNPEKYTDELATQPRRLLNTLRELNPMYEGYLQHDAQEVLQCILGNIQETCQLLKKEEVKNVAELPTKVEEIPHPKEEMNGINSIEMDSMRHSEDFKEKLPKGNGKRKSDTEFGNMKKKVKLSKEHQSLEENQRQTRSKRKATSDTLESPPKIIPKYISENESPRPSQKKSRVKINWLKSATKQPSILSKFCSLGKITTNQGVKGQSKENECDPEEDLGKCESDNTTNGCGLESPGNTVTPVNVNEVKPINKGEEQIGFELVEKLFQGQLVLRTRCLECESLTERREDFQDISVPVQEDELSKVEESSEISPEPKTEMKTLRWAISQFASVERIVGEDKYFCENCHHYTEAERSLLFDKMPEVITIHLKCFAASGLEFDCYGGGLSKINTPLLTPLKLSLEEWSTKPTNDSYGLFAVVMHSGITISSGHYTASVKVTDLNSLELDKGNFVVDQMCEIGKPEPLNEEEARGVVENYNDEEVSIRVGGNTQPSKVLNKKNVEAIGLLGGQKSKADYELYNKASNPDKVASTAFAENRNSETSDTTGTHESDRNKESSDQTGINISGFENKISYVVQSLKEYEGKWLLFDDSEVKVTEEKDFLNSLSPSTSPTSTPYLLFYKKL
# Procedure, shortened: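 Kinetic fluorescence assay: 1nM USP1/UAF1, 15 min compound preincubation, then 150nM Ub-Rho; 480/540 nm.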
# [10] = molecular target: DNA dC->dU-editing enzyme APOBEC-3G (Homo sapiens) (UniProt Q9HC16); assay: qHTS for inhibitors of Vif-A3G interactions: Validation (AID 588379)
# DNA dC->dU-editing enzyme APOBEC-3G (Homo sapiens), sequence (Q9HC16 whole entry, looked up): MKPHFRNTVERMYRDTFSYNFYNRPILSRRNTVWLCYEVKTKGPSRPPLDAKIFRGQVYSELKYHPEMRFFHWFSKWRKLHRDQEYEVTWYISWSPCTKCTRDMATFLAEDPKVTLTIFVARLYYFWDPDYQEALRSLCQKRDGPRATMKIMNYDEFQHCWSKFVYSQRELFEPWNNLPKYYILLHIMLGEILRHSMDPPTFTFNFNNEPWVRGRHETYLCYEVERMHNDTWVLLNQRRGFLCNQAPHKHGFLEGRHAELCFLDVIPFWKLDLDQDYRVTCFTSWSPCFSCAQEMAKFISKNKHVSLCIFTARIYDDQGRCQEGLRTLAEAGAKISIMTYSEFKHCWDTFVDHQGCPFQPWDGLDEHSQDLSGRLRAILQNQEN
# Procedure, shortened: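 Yellow fluorescence (Ex 488, Em 500-530) of Vif-coexpressing HeLa A3G-eYFP cells, scanned by Acumen cytometer, reports blocked A3G degradation. Cells plated at 700/well overnight at 37 deg C before compound addition, then a further overnight compound incubation at 37 deg C.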
# [11] = tested on: Zika virus NS2B-NS3 protease; assay: Primary screen GU AMC qHTS for Zika virus inhibitors (AID 1347154); also: nearly all actives have a fitted effect of over 70% in size
# Procedure, shortened: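 Fluorogenic AMC-substrate cleavage by noncovalent NS2B-NS3 protease complex (25 nM, pH 8.0 Tris buffer with Tween 20) followed for 15 minutes at room temperature (~20% conversion). Percent inhibition from ex340/em450 signal change, fitted by 4-parameter Hill equation.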
# [12] = Tertiary RLuc qRT-PCR qHTS assay for Zika virus inhibitors (AID 1347169); also: nearly all actives have a fitted effect of over 55% in size; also: potency is read from the fitted curve at half-maximal effect
# Procedure, shortened: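 Orthogonal cell-based infection assay using recombinant ZIKV-RLuc (Cambodian) in Vero cells; compound added prior to virus at MOI 1-2. Incubation lasts 48-72 hrs at 37 degrees C before live-cell Renilla substrate is added and luminescence measured.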
# [13] = Primary qHTS for small molecule stabilizers of the endoplasmic reticulum resident proteome: Secreted ER Calcium Modulated Protein (SERCaMP) assay (AID 1508630); also: potency is read from the fitted curve at half-maximal effect
# Procedure, shortened: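 The SH-SY5Y reporter protocol was run at 3 concentrations up to 38.3 uM (primary) or 11 concentrations (follow-up): 16 h compound, 100 nM thapsigargin for 4 h, then extracellular luciferase luminescence.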
# [14] = molecular target: Phenylethanolamine N-methyltransferase (Homo sapiens) (UniProt P11086); assay: Confirmatory Screen for Target Class Profiling of Small Molecule Inhibitors of Methyltransferases (AID 1745852); settings: MTase-Glo luminescence, SAH detection, recombinant enzyme; measured here: PNMT max response; stronger effect = lower value
# Phenylethanolamine N-methyltransferase (Homo sapiens), sequence (P11086 whole entry, looked up): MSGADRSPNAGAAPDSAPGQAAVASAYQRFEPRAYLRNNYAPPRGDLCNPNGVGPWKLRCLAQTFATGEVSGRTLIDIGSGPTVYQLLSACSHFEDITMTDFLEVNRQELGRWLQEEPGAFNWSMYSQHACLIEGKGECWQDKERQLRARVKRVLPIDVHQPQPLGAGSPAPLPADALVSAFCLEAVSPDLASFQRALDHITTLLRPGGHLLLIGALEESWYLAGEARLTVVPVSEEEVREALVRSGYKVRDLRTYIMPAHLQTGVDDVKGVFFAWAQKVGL
# [15] = Confirmatory qHTS for VERO E6 Cytotoxicity Assay: Counterscreen for SARS-CoV-2 CPE Assay (AID 1508605; calls by dose curve; also: nearly all actives have a fitted effect of over 60% in size; also: potency is read from the fitted curve at half-maximal effect)
# [16] = Confirmatory qHTS for activators (rescue) of SARS-CoV-2 Cytopathic Effect (CPE) (AID 1508606; calls by dose curve; also: potency is read from the fitted curve at half-maximal effect; nearly all actives have a fitted effect of over 70% in size)
# NIH3T3 = assay: qHTS assay to identify novel small-molecules to repurpose for Merkel cell carcinoma treatment (AID 1296009); settings: MCC and control cell lines, CellTiter-Glo viability, 72 h; at 44.8 µM (top of the series) unless noted; also: nearly all actives have a fitted effect of over 60% in size
# Procedure, shortened: (§1)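 Cell viability, measured as CellTiter-Glo luminescence, was normalized between DMSO and no-cell wells. The cells had been exposed to 8- or 11-point compound dilutions for 72 hr at 37 degree celsius.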
# [17] = qHTS assay to identify inhibitors of the type 1 interferon - major histocompatibility complex class I in skeletal muscle: Counter screen cell viability and HiBit confirmation (AID 1347412); settings: iHSKM muscle cells + IFN-b, HiBiT or CellTiter-Glo, 24 h; Potency: HiBiT; Viability, at 45.9 µM (top of the series); also: nearly all actives have a fitted effect of over 60% in size; also: potency is read from the fitted curve at half-maximal effect
# Procedure, shortened: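 Myoblasts (C25cl48, HLA-B HiBiT) seeded in medium without dexamethasone, IFN-b 4 ng/ml added except unstimulated columns; 1 hr later compounds pinned (12-pt 1:3, top 46 uM final). Incubated 24 hrs, lysed 10 min, luminescence measured.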
# [18] = qHTS to identify inhibitors of the type 1 interferon - major histocompatibility complex class I in skeletal muscle: primary screen against the NCATS Mechanism Interrogation Plate v5.0 (MIPE) Libary (AID 1347411); also: nearly all actives have a fitted effect of over 65% in size; also: potency is read from the fitted curve at half-maximal effect
# Procedure, shortened: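 Luminescence from CRISPR HiBit-tagged endogenous HLA-B in human myoblasts reported MHC class I level after 24 h of IFN-beta (4 ng/ml) plus compound. Compounds ran as 11-point 1:3 series, top 46 uM final.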
# HEK293T = assay: qHTS assay to identify novel small-molecules to repurpose for Merkel cell carcinoma treatment (AID 1296009); settings: MCC and control cell lines, CellTiter-Glo viability, 72 h; at 44.8 µM (top of the series) unless noted; also: nearly all actives have a fitted effect of over 60% in size
# Procedure, shortened: as §1
smiles,measurement,setting,value
CC(=O)O[C@H]1CC[C@H]2[C@@H]3CC[C@H]4CC(=O)C=C(C)[C@]4(C)[C@H]3CC[C@]12C,Potency,[1],inactive
same,outcome,[2],inactive
same,Potency,[3],inactive
same,outcome,[4],inactive
CN1C2CCC1CC(OC(=O)N1Cc3ccccc3NC1=O)C2 (configuration not stated),Potency,[5],inactive
C=CCN1CCC2(C)c3cc(O)ccc3C[C@H]1[C@H]2C,outcome,[6],inactive
same,outcome,[7],inactive
same,Potency,[8],inactive
same,Potency,[9],inactive
same,Potency,[10],inactive
same,Potency,[11],inactive
same,Potency,[12],inactive
same,Potency,[13],inactive
COc1ccc(CN(C(=O)[C@@H](N)Cc2c(C)cc(C(N)=O)cc2C)[C@@H](C)c2ncc(-c3ccccc3)[nH]2)cc1C(=O)O,Potency,[1],inactive
same,outcome,[2],inactive
same,Potency,[3],inactive
same,outcome,[4],inactive
CC1(C)C(=O)N(c2ccc(C#N)c(C(F)(F)F)c2)C(=O)N1CCCCO,Potency,[5],inactive
COc1cc(N2CCN(C)CC2)ccc1N,activity,[14],-33.9%
CN1CCc2cc3c(cc2C1C1OC(=O)c2c1ccc1c2OCO1)OCO3 (configuration not stated),Potency,[8],1260 nM (active)
same,Potency,[10],inactive
same,Potency,[11],inactive
same,Potency,[13],inactive
Oc1ccc2c3c1O[C@H]1c4[nH]c5c(N=C=S)cccc5c4C[C@@]4(O)[C@@H](C2)N(CC2CC2)CC[C@]314,Potency,[15],inactive
same,Potency,[16],10000 nM (active)
CC(=O)OC[C@]12C[C@H](OC(=O)CC(C)C)C(C)=C[C@H]1O[C@@H]1[C@H](O)[C@@H](O)[C@@]2(C)[C@]12CO2,Potency,[15],113 nM (active)
C[C@H]1O[C@@H](O[C@H]2CC[C@]3(CO)C4CC[C@]5(C)[C@@H](C6=CC(=O)OC6)CC[C@]5(O)[C@@H]4CC[C@H]3C2)[C@H](O)[C@H](O)[C@@H]1O[C@@H]1O[C@H](CO)[C@@H](O)[C@H](O)[C@H]1O (some centres not stated),activity,[14],-1.28%
CC1=CC(=O)[C@@H](O)[C@]2(C)C3[C@@H](O)[C@@H]4OC(=O)[C@@H]([C@H]4C)[C@]3(C)C(=O)C[C@@H]12 (some centres not stated),Potency,[15],2240 nM (active)
CN(C)c1cc2c(cc1Sc1nc3c(N)nccc3n1CCNCC(C)(C)C)OCO2,Potency,[16],2240 nM (active)
same,Potency,[5],952 nM (active)
same,activity,[14],-0.0762%
CNc1ccc2oc(C[C@H]3O[C@@]4(CC[C@H]3C)O[C@H](C(C)C(=O)c3ccc[nH]3)[C@H](C)C[C@H]4C)nc2c1C(=O)O (some centres not stated),Potency,[12],658 nM (active)
same,Potency,[5],inactive
CC1CCCC(=O)CCC/C=C/c2cc(O)cc(O)c2C(=O)O1 (configuration not stated),Potency,[8],2000 nM (active)
same,Potency,[9],inactive
COC1C(O)C(C)OC(OC2C(CO)O[C@@H](O[C@@H]3CC4CCC5C(CC[C@]6(C)[C@@H](C7=CC(=O)OC7)CC[C@]56O)[C@@]4(C)[C@H](OC(C)=O)C3)C(O)C2O)C1O (some centres not stated),outcome,NIH3T3,inactive [at 17.4 µM]
C=C1[C@@H](C)[C@H]2[C@H](Cc3ccccc3)NC(=O)[C@]23[C@H](OC(C)=O)/C=C/[C@](C)(O)C(=O)[C@@H](C)C/C=C/[C@H]3[C@@H]1O,Potency,[11],inactive
same,Potency,[13],inactive
Cc1sc2c(c1C)C(c1ccc(Cl)cc1)=N[C@@H](CC(N)=O)c1nnc(C)n1-2,Potency,[5],inactive
same,Potency,[17],inactive
C[C@H]1CCC/C=C/C2C[C@H](O)C[C@H]2[C@H](O)/C=C/C(=O)O1 (some centres not stated),Potency,[11],inactive
same,Potency,[18],147 nM (active)
same,Potency,[13],316 nM (active)
same,Potency,[17],140 nM (active)
N#Cc1cn([C@@H]2O[C@H](CO)[C@H](O)[C@@H]2O)c2ncnc(N)c12,activity,[14],-99.9%
Cc1ccccc1CN1CCC(N2CCC(n3c(=O)[nH]c4ccccc43)CC2)CC1,outcome,NIH3T3,inactive
CCC1NC(=O)C2C(Cl)C(Cl)CN2C(=O)C(CC)NC(=O)CC(c2ccccc2)NC(=O)C(CO)NC1=O (configuration not stated),outcome,NIH3T3,inactive [at 17.4 µM]
CCC1C2CC3C4N(C)c5ccccc5C45CC(C2C5O)N3C1O (configuration not stated),outcome,HEK293T,inactive
CN1C[C@@H]2CN(c3ccc(-c4ccccc4)nn3)C[C@@H]2C1,outcome,NIH3T3,inactive
C=C1C[C@]2(O)[C@@]3(C)CCC(=O)C(C)(C)C3=C(O)C(=O)[C@@]2(C)[C@@H]2C(=O)O[C@@](C)(C(=O)OC)C(=O)[C@@]12C,outcome,HEK293T,inactive [at 17.4 µM]
CN1CCN(c2nc3ccccc3nc2Cl)CC1,outcome,HEK293T,inactive
same,outcome,NIH3T3,inactive
Nc1ncnc2c1ncn2[C@@H]1O[C@@H]2COP(O)(=S)O[C@H]2[C@H]1O (some centres not stated),outcome,HEK293T,inactive [at 9.27 µM]
CCCCN1[C@@H]2CC[C@H]1CC(OC(c1ccc(F)cc1)c1ccc(F)cc1)C2 (some centres not stated),Potency,[16],5010 nM (active)
same,activity,[14],3.98%
CN[C@@H]1C[C@H]2O[C@@](C)([C@@H]1OC)n1c3ccccc3c3c4c(c5c6ccccc6n2c5c31)C(=O)NC4,Potency,[18],829 nM (active)
same,Potency,[17],198 nM (active)
C=C(C)[C@@H]1[C@H]2OC(=O)[C@H]1[C@]1(O)C[C@H]3O[C@]34C(=O)O[C@H]2[C@]14C,outcome,HEK293T,inactive
same,outcome,NIH3T3,inactive
C[C@@H]1CN(Cc2ccc(F)cc2)CCN1C(=O)COc1ccc(Cl)cc1NC(N)=O,Potency,[18],inactive
C[C@@]1(CO)[C@H](O)CC[C@@]2(C)[C@H]1CC[C@H]1C[C@@H]3C[C@@]12CC[C@]3(O)CO,outcome,[6],inactive
same,outcome,[7],inactive
same,Potency,[11],inactive
same,Potency,[13],inactive
C=C(CO)C(=O)O[C@H]1CC(=C)[C@@H]2C[C@H](O)C(=C)[C@@H]2[C@H]2OC(=O)C(=C)[C@@H]21,activity,[14],-8.66%
CN(C)[C@@H]1C(=O)C(C(N)=O)=C(O)[C@@]2(O)C(=O)C3=C(O)c4c(O)ccc(Cl)c4[C@@](C)(O)C3C[C@@H]12 (some centres not stated),outcome,[6],inactive
same,outcome,[7],inactive
